Measurements from the supplement of paper PMC6411743.
± gives the standard deviation of the averaged measurements. Of roughly 6,200 targets only a part is listed; those with the largest changes were picked by preference.

Compound: Nc1ncnc2c1ncn2[C@@H]1O[C@H](COP(=O)(O)OP(=O)(O)NP(=O)(O)O)[C@@H](O)[C@H]1O [adenylyl imidodiphosphate]
Assay: NP40-soluble protein abundance relative to vehicle (solubility fold change) (ratio); higher = more soluble protein in presence of AMP-PNP
Procedure, shortened: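 Each value is a fold change relative to the detergent-processed vehicle, calculated per replicate from vsn-normalised intensities. Jurkat crude lysate received eight concentrations (0.1 to 10 mM) for 10 min at room temperature and 3 min at 37 °C, then was solubilised in 0.8% NP40 with benzonase (60 min, 4 °C). The ultracentrifuged supernatant was TMT-labelled and run by LC-MS/MS in three independent experiments.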

Sequence of UniProt Q9ULX3 (Q9ULX3 whole entry): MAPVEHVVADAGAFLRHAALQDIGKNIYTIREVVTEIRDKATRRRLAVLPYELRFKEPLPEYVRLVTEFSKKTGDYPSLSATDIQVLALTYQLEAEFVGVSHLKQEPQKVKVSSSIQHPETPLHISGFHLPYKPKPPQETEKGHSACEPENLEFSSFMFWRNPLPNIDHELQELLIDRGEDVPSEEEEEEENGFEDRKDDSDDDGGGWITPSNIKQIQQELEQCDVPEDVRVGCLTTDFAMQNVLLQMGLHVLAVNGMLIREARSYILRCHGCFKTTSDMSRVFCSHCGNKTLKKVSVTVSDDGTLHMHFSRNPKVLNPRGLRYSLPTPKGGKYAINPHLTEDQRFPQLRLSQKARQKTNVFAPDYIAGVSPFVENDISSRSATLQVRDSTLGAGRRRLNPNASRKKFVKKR
Sequence of UniProt Q96FS4 (Q96FS4 whole entry): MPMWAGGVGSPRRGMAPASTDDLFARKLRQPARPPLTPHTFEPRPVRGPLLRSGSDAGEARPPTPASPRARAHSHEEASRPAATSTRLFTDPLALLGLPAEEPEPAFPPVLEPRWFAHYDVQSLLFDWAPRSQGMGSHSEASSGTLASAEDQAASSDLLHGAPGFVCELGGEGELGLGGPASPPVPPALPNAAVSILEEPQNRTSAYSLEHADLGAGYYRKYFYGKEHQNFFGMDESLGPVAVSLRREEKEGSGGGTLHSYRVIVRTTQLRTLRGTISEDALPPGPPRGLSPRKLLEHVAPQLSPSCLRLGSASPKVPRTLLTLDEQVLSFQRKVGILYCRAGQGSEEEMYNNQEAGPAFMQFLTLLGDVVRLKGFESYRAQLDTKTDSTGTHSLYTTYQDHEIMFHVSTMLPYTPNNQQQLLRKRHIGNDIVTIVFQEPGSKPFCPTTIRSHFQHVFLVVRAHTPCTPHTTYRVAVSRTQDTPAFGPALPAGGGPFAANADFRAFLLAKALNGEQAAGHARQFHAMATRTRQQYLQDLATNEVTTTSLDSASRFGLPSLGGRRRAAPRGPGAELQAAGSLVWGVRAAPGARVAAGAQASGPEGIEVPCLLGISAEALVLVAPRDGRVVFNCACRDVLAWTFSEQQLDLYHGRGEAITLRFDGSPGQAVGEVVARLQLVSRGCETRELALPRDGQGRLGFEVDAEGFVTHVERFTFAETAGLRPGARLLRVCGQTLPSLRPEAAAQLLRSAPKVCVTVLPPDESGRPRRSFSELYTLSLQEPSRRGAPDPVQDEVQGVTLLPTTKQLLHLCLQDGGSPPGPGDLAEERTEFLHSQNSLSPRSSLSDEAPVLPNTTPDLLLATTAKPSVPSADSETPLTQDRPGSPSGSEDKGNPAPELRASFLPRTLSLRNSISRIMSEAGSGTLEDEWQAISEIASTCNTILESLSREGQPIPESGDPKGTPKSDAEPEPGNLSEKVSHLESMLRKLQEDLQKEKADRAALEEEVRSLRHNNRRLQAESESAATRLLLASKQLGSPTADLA
Sequence of UniProt Q9NPG3 (Q9NPG3 whole entry): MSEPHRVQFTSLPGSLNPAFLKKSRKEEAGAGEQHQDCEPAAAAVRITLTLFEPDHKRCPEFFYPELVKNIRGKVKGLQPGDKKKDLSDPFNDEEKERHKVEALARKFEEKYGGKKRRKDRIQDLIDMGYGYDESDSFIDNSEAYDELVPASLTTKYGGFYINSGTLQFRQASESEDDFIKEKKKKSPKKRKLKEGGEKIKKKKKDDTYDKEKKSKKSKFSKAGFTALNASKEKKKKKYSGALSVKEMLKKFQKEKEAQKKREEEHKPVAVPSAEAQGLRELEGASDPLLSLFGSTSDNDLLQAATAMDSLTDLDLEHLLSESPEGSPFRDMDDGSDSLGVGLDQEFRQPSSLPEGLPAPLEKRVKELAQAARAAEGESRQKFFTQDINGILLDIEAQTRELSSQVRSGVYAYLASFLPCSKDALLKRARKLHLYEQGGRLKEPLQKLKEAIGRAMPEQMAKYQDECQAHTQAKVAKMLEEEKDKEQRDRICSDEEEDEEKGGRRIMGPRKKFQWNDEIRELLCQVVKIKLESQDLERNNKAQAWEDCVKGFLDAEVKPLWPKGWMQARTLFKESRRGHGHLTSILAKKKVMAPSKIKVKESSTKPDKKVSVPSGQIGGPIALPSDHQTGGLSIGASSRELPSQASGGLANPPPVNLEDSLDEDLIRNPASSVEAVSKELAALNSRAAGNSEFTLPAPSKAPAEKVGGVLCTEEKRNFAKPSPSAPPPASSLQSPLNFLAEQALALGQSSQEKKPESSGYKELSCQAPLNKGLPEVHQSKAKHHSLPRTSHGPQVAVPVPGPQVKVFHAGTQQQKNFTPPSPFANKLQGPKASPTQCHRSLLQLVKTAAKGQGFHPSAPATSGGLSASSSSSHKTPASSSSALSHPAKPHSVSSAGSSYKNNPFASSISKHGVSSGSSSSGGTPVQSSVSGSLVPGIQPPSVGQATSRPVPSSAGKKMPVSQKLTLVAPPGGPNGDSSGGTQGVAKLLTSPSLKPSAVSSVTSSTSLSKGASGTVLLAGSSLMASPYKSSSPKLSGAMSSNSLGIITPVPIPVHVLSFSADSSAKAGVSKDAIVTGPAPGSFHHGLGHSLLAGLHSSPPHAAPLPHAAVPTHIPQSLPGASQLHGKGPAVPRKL
Sequence of UniProt Q9H8P0 (Q9H8P0 whole entry, one chain of several): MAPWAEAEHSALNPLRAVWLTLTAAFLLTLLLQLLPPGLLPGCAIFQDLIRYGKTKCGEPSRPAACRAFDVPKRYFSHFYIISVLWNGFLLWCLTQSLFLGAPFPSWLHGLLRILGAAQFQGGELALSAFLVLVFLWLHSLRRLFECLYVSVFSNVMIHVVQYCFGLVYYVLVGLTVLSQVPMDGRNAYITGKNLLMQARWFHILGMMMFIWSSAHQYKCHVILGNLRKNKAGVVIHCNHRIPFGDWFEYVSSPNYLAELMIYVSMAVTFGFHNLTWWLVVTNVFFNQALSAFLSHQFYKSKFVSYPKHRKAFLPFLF
Sequence of UniProt Q96QE3 (Q96QE3 whole entry): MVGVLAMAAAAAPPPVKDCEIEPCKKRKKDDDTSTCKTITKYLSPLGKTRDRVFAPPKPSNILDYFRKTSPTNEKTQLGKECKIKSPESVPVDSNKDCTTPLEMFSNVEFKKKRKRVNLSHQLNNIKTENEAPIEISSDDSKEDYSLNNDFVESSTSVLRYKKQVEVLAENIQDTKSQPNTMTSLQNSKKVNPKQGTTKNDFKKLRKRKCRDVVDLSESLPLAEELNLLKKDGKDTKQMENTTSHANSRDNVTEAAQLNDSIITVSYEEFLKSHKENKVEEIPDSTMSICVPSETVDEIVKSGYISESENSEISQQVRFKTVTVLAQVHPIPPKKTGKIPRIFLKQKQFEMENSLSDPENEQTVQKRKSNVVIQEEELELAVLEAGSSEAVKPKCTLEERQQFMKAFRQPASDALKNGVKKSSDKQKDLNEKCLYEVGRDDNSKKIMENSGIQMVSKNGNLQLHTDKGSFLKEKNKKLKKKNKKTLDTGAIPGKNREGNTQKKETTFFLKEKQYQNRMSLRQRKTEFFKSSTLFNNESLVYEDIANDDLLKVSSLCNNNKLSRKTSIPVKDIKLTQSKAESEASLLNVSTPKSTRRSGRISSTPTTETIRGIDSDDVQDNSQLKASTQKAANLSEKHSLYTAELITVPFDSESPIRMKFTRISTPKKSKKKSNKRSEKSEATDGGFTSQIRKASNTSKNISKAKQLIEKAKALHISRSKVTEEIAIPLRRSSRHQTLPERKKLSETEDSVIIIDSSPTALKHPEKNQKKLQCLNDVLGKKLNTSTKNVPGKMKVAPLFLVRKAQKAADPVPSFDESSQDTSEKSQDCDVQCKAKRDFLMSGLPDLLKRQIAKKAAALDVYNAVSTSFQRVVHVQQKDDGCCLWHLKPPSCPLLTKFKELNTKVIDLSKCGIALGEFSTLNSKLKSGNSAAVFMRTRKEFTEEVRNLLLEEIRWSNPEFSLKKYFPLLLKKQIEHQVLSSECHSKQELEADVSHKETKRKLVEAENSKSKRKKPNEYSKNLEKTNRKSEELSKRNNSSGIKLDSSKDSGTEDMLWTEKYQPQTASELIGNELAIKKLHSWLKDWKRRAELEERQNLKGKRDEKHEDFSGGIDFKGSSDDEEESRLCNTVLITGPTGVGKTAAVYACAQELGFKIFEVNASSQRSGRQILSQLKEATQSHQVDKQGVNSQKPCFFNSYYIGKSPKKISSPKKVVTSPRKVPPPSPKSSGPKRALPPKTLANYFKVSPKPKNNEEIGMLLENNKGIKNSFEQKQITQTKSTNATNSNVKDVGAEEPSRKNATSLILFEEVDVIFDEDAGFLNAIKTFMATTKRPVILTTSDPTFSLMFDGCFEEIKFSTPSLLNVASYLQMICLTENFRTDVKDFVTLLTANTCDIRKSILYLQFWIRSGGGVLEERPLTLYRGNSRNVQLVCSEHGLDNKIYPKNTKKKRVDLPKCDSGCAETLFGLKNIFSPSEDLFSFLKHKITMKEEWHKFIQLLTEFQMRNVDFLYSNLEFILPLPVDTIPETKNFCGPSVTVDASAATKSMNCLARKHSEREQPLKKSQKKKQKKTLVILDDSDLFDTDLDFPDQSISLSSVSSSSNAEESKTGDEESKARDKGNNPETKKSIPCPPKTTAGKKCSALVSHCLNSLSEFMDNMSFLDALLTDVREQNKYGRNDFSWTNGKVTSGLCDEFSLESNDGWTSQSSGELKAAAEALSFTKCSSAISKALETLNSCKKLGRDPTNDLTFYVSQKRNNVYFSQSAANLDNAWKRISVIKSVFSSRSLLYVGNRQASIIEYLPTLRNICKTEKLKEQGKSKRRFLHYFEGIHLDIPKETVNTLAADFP
Sequence of UniProt Q9ULC3 (Q9ULC3 whole entry): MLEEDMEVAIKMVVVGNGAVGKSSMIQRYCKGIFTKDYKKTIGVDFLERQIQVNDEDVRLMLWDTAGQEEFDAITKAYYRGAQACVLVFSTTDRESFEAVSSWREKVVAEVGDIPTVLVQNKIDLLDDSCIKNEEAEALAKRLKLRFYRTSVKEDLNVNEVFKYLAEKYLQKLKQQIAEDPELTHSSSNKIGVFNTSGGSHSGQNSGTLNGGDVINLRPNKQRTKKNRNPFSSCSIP

Target	NP40-soluble protein abundance (concentration: 1mM)	NP40-soluble protein abundance (concentration: 2mM)	NP40-soluble protein abundance (concentration: 4mM)	NP40-soluble protein abundance (concentration: 6mM)	NP40-soluble protein abundance (concentration: 8mM)	NP40-soluble protein abundance (concentration: 10mM)
UniProt Q9UIG0|Q9UIG0-2	1.04 ± 0.048	1.08 ± 0.055	1.11 ± 0.046	1.23 ± 0.074	1.3 ± 0.11	1.45 ± 0.16
ASF1A (UniProt Q9Y294)	0.958 ± 0.077	0.863 ± 0.091	0.904 ± 0.068	0.921 ± 0.037	0.946 ± 0.032	0.844 ± 0.11
CBX8 (UniProt Q9HC52)	1.08 ± 0.015	1.1 ± 0.04	1.13 ± 0.018	1.23 ± 0.028	1.33 ± 0.062	1.39 ± 0.044
UniProt Q9Y5V3|Q9Y5V3-2	1 ± 0.08	1 ± 0.059	0.937 ± 0.08	0.869 ± 0.077	0.81 ± 0.027	0.858 ± 0.048
UniProt Q9BRT2|V5IRT4	1.03 ± 0.022	1.13 ± 0.11	1.03 ± 0.016	1.0141 ± 0.00091	1.025 ± 0.0039	1.011 ± 0.0053
UniProt Q9Y639|Q9Y639-1	1.01 ± 0.056	1.05 ± 0.055	1.01 ± 0.056	0.986 ± 0.028	0.984 ± 0.055	0.961 ± 0.025
HEBP2 (UniProt Q9Y5Z4)	0.978 ± 0.012	0.9687 ± 0.0064	0.952 ± 0.023	0.957 ± 0.021	0.964 ± 0.018	0.926 ± 0.042
UniProt Q9UHP3|Q9UHP3-1|Q9UHP3-3	0.966 ± 0.013	0.997 ± 0.015	0.975 ± 0.026	0.963 ± 0.023	0.964 ± 0.013	0.971 ± 0.024
UniProt Q9BRG1|K7EKV4	1.04 ± 0.028	0.957 ± 0.094	1.02 ± 0.063	0.931 ± 0.043	0.982 ± 0.071	0.942 ± 0.099
UniProt Q9UG63|Q9UG63-2	1.04 ± 0.06	1.15 ± 0.065	1.41 ± 0.054	1.82 ± 0.11	2.25 ± 0.15	2.54 ± 0.26
PSMB7 (UniProt Q99436)	0.946 ± 0.04	0.909 ± 0.061	0.906 ± 0.057	0.928 ± 0.086	0.918 ± 0.081	0.9 ± 0.13
SIPA1 (UniProt Q96FS4)	1.01 ± 0.037	1.013 ± 0.003	1.03 ± 0.025	1.05 ± 0.029	1.03 ± 0.036	1.04 ± 0.02
UniProt Q9UMZ2|Q9UMZ2-5|Q9UMZ2-9	1.02 ± 0.035	1.05 ± 0.064	1.03 ± 0.031	0.978 ± 0.035	0.955 ± 0.021	0.981 ± 0.037
BCS1L (UniProt Q9Y276)	0.966 ± 0.021	0.874 ± 0.11	0.996 ± 0.024	0.955 ± 0.035	0.982 ± 0.024	0.937 ± 0.035
ISCU (UniProt Q9H1K1)	1.01 ± 0.039	1.06 ± 0.018	0.987 ± 0.043	0.969 ± 0.03	0.96 ± 0.054	0.958 ± 0.047
UniProt Q9H8P0|H0Y9P9	0.933 ± 0.084	0.9132 ± 0.0065	0.948 ± 0.063	0.999 ± 0.14	1.02 ± 0.12	1.05 ± 0.15
DDX18 (UniProt Q9NVP1)	1.03 ± 0.045	1.03 ± 0.013	1.16 ± 0.046	1.24 ± 0.075	1.35 ± 0.12	1.43 ± 0.15
UCK1 (UniProt Q9HA47)	0.981 ± 0.029	1.01 ± 0.028	1.01 ± 0.011	1.02 ± 0.026	0.9745 ± 0.0089	1.01 ± 0.01
GDE1 (UniProt Q9NZC3)	1.01 ± 0.043	1.02 ± 0.034	1.01 ± 0.03	1.01 ± 0.08	0.995 ± 0.05	1.01 ± 0.06
MOV10 (UniProt Q9HCE1)	0.952 ± 0.027	0.867 ± 0.15	0.932 ± 0.09	0.938 ± 0.032	0.944 ± 0.08	0.889 ± 0.12

Target	NP40-soluble protein abundance (concentration: 1mM)	NP40-soluble protein abundance (concentration: 2mM)	NP40-soluble protein abundance (concentration: 4mM)	NP40-soluble protein abundance (concentration: 6mM)	NP40-soluble protein abundance (concentration: 8mM)	NP40-soluble protein abundance (concentration: 10mM)
UniProt Q9Y2A7|Q9Y2A7-2	0.972 ± 0.026	0.974 ± 0.034	0.9706 ± 0.0091	1 ± 0.019	0.976 ± 0.02	0.985 ± 0.026
UniProt Q9NYF8|Q9NYF8-2|Q9NYF8-3|E9PK91	1.1 ± 0.018	1.19 ± 0.08	1.19 ± 0.033	1.29 ± 0.1	1.31 ± 0.11	1.43 ± 0.12
UniProt Q9H668	0.991 ± 0.028	0.97 ± 0.028	0.985 ± 0.027	0.995 ± 0.018	0.985 ± 0.044	0.963 ± 0.024
UniProt Q9NPG3|Q9NPG3-2	1.01 ± 0.013	1.05 ± 0.037	1.07 ± 0.021	1.06 ± 0.034	1.06 ± 0.022	1.09 ± 0.067
ATAD5 (UniProt Q96QE3)	1.03 ± 0.026	1.05 ± 0.046	1.08 ± 0.028	1.08 ± 0.031	1.08 ± 0.022	1.12 ± 0.045
UniProt Q9NRY4	0.9859 ± 0.0086	0.971 ± 0.035	0.999 ± 0.028	0.984 ± 0.03	0.964 ± 0.036	0.935 ± 0.024
SLC39A10 (UniProt Q9ULF5)	0.998 ± 0.021	1.07 ± 0.045	1.01 ± 0.026	1 ± 0.029	0.985 ± 0.04	0.994 ± 0.036
PUS3 (UniProt Q9BZE2)	1.01 ± 0.013	0.997 ± 0.0053	1 ± 0.026	1.03 ± 0.054	0.978 ± 0.032	0.974 ± 0.019
UniProt Q9BQ39|A0A087WVC1	1.22 ± 0.068	1.27 ± 0.062	1.35 ± 0.023	1.43 ± 0.04	1.52 ± 0.097	1.5 ± 0.14
POLR3F (UniProt Q9H1D9)	0.959 ± 0.035	0.97 ± 0.08	0.962 ± 0.042	1.04 ± 0.062	1.03 ± 0.077	1.02 ± 0.087
NOB1 (UniProt Q9ULX3)	0.972 ± 0.013	0.956 ± 0.027	0.984 ± 0.042	0.966 ± 0.023	1 ± 0.043	1 ± 0.047
UniProt Q9Y520|Q9Y520-5|Q9Y520-7|E7EPN9|Q9Y520-4	1.1 ± 0.013	1.2 ± 0.092	1.2 ± 0.05	1.25 ± 0.12	1.29 ± 0.14	1.41 ± 0.17
UniProt Q9NQ29|Q9NQ29-3|Q9NQ29-2	1.02 ± 0.04	1.13 ± 0.12	1.11 ± 0.055	1.15 ± 0.027	1.15 ± 0.091	1.35 ± 0.098
SRPRB (UniProt Q9Y5M8)	1.05 ± 0.021	1.06 ± 0.011	1.04 ± 0.021	1.08 ± 0.014	1.04 ± 0.014	1.08 ± 0.033
GRWD1 (UniProt Q9BQ67)	1.09 ± 0.064	1.01 ± 0.089	1.11 ± 0.068	1.05 ± 0.043	1.11 ± 0.073	1.04 ± 0.045
DYNLRB1 (UniProt Q9NP97)	0.996 ± 0.011	1.04 ± 0.054	0.977 ± 0.03	1.01 ± 0.018	0.9949 ± 0.0057	1.01 ± 0.02
UniProt Q9NSG2|Q9NSG2-2|Q9NSG2-3	0.991 ± 0.028	0.991 ± 0.015	0.993 ± 0.011	0.955 ± 0.022	0.964 ± 0.031	0.968 ± 0.015
UniProt Q9BYX2|Q9BYX2-2	0.981 ± 0.013	0.9921 ± 0.0015	1 ± 0.028	0.985 ± 0.042	0.972 ± 0.012	0.9639 ± 0.0013
UTP18 (UniProt Q9Y5J1)	1.05 ± 0.029	1.07 ± 0.048	1.1 ± 0.044	1.23 ± 0.028	1.28 ± 0.062	1.36 ± 0.05
UniProt Q9NVM9	1.03 ± 0.027	1.02 ± 0.04	1.05 ± 0.033	1.02 ± 0.069	1.03 ± 0.075	1.03 ± 0.063

Target	NP40-soluble protein abundance (concentration: 1mM)	NP40-soluble protein abundance (concentration: 2mM)	NP40-soluble protein abundance (concentration: 4mM)	NP40-soluble protein abundance (concentration: 6mM)	NP40-soluble protein abundance (concentration: 8mM)	NP40-soluble protein abundance (concentration: 10mM)
THRAP3 (UniProt Q9Y2W1)	1.11 ± 0.014	1.23 ± 0.1	1.2 ± 0.034	1.31 ± 0.044	1.32 ± 0.028	1.41 ± 0.03
RAB23 (UniProt Q9ULC3)	0.9714 ± 0.0024	0.9596 ± 0.0092	0.974 ± 0.029	1.01 ± 0.029	1.03 ± 0.044	1 ± 0.018
ANKRA2 (UniProt Q9H9E1)	0.912 ± 0.057	0.91 ± 0.023	0.911 ± 0.025	0.97 ± 0.087	0.99 ± 0.058	0.963 ± 0.05
CCDC124 (UniProt Q96CT7)	1.13 ± 0.037	1.29 ± 0.15	1.35 ± 0.058	1.58 ± 0.12	1.86 ± 0.17	2.16 ± 0.25
UniProt Q9HCJ0|Q9HCJ0-2	1.043 ± 0.0013	1.033 ± 0.0035	1.01 ± 0.013	1.01 ± 0.022	1 ± 0.016	1.02 ± 0.02
TIPIN (UniProt Q9BVW5)	0.948 ± 0.06	1.04 ± 0.14	0.933 ± 0.072	0.928 ± 0.063	0.911 ± 0.057	0.929 ± 0.093
NCOA5 (UniProt Q9HCD5)	1.09 ± 0.062	1.18 ± 0.039	1.37 ± 0.081	1.73 ± 0.1	1.89 ± 0.14	2.17 ± 0.35
DDX21 (UniProt Q9NR30)	1.21 ± 0.11	1.25 ± 0.13	1.39 ± 0.23	1.55 ± 0.31	1.66 ± 0.38	1.78 ± 0.4
UniProt Q9Y3B4	0.976 ± 0.061	0.981 ± 0.076	0.993 ± 0.019	0.968 ± 0.016	1.05 ± 0.051	1.01 ± 0.06
UniProt Q96RL7|Q96RL7-2|Q96RL7-3|Q96RL7-4	0.982 ± 0.039	0.918 ± 0.098	0.969 ± 0.012	0.916 ± 0.024	0.949 ± 0.022	0.8993 ± 0.0069
THOC3 (UniProt Q96J01)	1.07 ± 0.069	1.1 ± 0.075	1.17 ± 0.15	1.24 ± 0.16	1.3 ± 0.23	1.34 ± 0.27
SUPT16H (UniProt Q9Y5B9)	1.03 ± 0.016	1.01 ± 0.023	1.1 ± 0.049	1.24 ± 0.053	1.33 ± 0.055	1.46 ± 0.12
ZNF512B (UniProt Q96KM6)	1.01 ± 0.017	1.09 ± 0.06	1.1 ± 0.061	1.13 ± 0.044	1.16 ± 0.05	1.17 ± 0.064
UniProt Q9H0A0|Q9H0A0-2|A0A087WV29	1.47 ± 0.19	1.5 ± 0.19	1.62 ± 0.21	1.66 ± 0.17	1.79 ± 0.25	1.8 ± 0.17
UniProt Q96JP5|A0A0A6YYC7|Q96JP5-2	1.01 ± 0.017	1.05 ± 0.03	1.01 ± 0.021	1.04 ± 0.068	0.987 ± 0.057	1.01 ± 0.046
LRRC45 (UniProt Q96CN5)	0.977 ± 0.065	0.919 ± 0.029	0.969 ± 0.022	0.97 ± 0.015	1 ± 0.032	0.956 ± 0.03
CPSF2 (UniProt Q9P2I0)	1.01 ± 0.016	1 ± 0.053	1.03 ± 0.027	1.03 ± 0.061	1.05 ± 0.035	1.07 ± 0.055
UniProt Q9BZL4-4|Q9BZL4	1 ± 0.033	1.04 ± 0.036	1.01 ± 0.047	0.997 ± 0.023	0.978 ± 0.017	0.999 ± 0.015
NSMCE4A (UniProt Q9NXX6)	0.993 ± 0.068	0.945 ± 0.067	0.967 ± 0.056	0.933 ± 0.017	0.96 ± 0.026	0.941 ± 0.09
C16orf70 (UniProt Q9BSU1)	1.01 ± 0.056	0.978 ± 0.029	0.982 ± 0.042	1.01 ± 0.018	1.02 ± 0.02	1.05 ± 0.02
